SW480 rereplic: induces DNA re-replication in SW480 colon adenocarcinoma cells | SW480 DNA re-replication, Hoechst DNA content imaging, 48 h | Potency, µM (top dose mostly 46.1 µM), for the others: at the highest dose re-replication activation, actives largely listed as activators | 340,000 compounds, 1.8% hits; note: potency is the fitted concentration of half-maximal effect; % of control where 0% means no effect; nearly all actives have a fitted effect of over 55% in size
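Hoechst fluorescence of nuclei (405 nm excitation, 500-530 nm emission) measured by plate-scanning imager after 48 hr compound exposure at 37 C; re-replication scored as increased number of nuclei with elevated intensity.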
MCF10A rereplic: DNA re-replication induction in MCF 10a cells. MCF 10A DNA re-replication, Hoechst nuclear intensity, 48 h. Potency, µM (doses to about 46.1 µM), for inactives: at the top dose activity, positive = re-replication, hits mostly activators. 350,000 compounds, 2.9% hits. AID 624296; note: potency is the fitted concentration of half-maximal effect; % of control where 0% means no effect; nearly all actives have a fitted effect of over 50% in size
IL1B secr inh: blocks inflammasome-driven IL-1 beta release; AID 743279; activity change, % at 57.5 µM; THP-1 LPS/ATP IL-1B secretion, AlphaLISA, 16 h; hits give low values; 360,000 compounds, 4.7% hits; in the data active = activity change below about -50%; inconclusive = mostly about -30% to -49%; note: % is set by controls: 0 for no effect and ±100 for the full control effect
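THP-1 cells pretreated 1 hr with compounds (up to 57.5 uM final), then stimulated with LPS (250 ng/mL final) plus ATP (1.25 mM final); secreted IL-1B measured by AlphaLISA after 16 hr, decreased signal indicating inhibition.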
DT40 TDP1 no CPT: qHTS for Inhibitors of human tyrosyl-DNA phosphodiesterase 1 (TDP1): qHTS in cells in absence of CPT | AID 686978, 2013 | 420,000 compounds, 15% hits | DT40 Tdp1-/- hTDP1 cells, no CPT, ATP luminescence, 48 h | Potency, µM (highest dose often 46.2 µM), inactives show at the highest dose activity change, negative = growth inhibition, most hits filed as inhibitors; note: potency is the fitted concentration of half-maximal effect; % is set by controls: 0 for no effect and ±100 for the full control effect; nearly all actives have a fitted effect of over 55% in size
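Readout: luminescence from CellTiter-Glo after 30 min in the dark at RT. Cells: DT40 Tdp1-/- with stable hTDP1, 400/well. Exposure: compounds alone, ≥48 hr, 37 °C.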
Chronic BCR inh: blocks chronic active B-cell receptor signaling; 340,000 compounds, 0.05% hits; AID 493014; Potency, µM (doses to about 46.1 µM), inactives show at the top dose activity change, negative = inhibition, most hits filed as inhibitors; ABC-DLBCL IkBa-CBG/CBR reporter, luminescence ratio, 4 h; active = well fitted inhibition curve with a large enough effect in the signal ratio, with a control signal flat, not every such curve was filed as active; inconclusive = small, poorly fitted or top-dose-only effect, or effect the other way, or a change in a side signal; the % refers to the signal ratio;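 note: potency is the fitted concentration of half-maximal effect; plate controls were basal doxycycline-induced cells for no effect and cells given 10 µM MG132 for full effect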
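TMD8 ABC-DLBCL cells carrying doxycycline-inducible green luciferase fused to IkappaBalpha plus unfused red luciferase were exposed to compounds (up to 46 uM) for 4 hrs at 37C. Activity came from the overlap-corrected green/red luminescence ratio.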
DT40 TDP1 CPT: DT40-hTDP1 cell growth loss with CPT | AID 686979 | chicken DT40 Tdp1-/-;hTDP1 cells + 20 nM CPT, ATP luminescence, 48 h | Potency, µM (series often up to 46.2 µM), for the others: at the top dose activity change, negative = growth inhibition, usual class: inhibitors | 420,000 compounds, 12% hits; note: potency is the fitted concentration of half-maximal effect; % is set by controls: 0 for no effect and ±100 for the full control effect; nearly all actives have a fitted effect of over 55% in size
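Cell growth measured by CellTiter-Glo luminescence after a minimum 48 h, 37 C compound exposure with 20 nM CPT in Tdp1-knockout DT40 cells stably expressing hTDP1, seeded 400/well; qHTS titration format.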
Active calls of the source: *. Most compounds without a hit are left out; they make up all but 19% or so of the library. Unless noted, calls come from the whole dose curve; as a rule, active = well fitted curve in the direction sought with a large enough effect; inconclusive = small, poorly fitted or top-dose-only effect, or another doubt; inactive = no such curve, though single readings can be large; an effect the other way counts as inactive or inconclusive.

What do the screens show for `Cc1ccc(C)c(S(=O)(=O)Nc2ccc(O)c3ccccc23)c1`?
SW480 rereplic: -4%; MCF10A rereplic: -1%; IL1B secr inh: -12; DT40 TDP1 no CPT: 15µM*; Chronic BCR inh: -2%; DT40 TDP1 CPT: 13µM*

What do the screens show for `CC1CCCN(S(=O)(=O)c2cccc(C(=O)OCC(=O)N(C)Cc3c(F)cccc3Cl)c2)C1` (centres undefined)?
SW480 rereplic: -6%; MCF10A rereplic: 3%; IL1B secr inh: 18; DT40 TDP1 no CPT: 1%; Chronic BCR inh: 0%; DT40 TDP1 CPT: 0%

How did COc1ccc(C(=O)Nc2ccc3c(c2)OCCO3)c(OC)c1 do in these assays?
IL1B secr inh: -5; DT40 TDP1 no CPT: -24%; DT40 TDP1 CPT: -18%

How did COc1ccc(CCNC(=O)c2ccc3c(c2)N(Cc2ccc(C)cc2)CCS3)cc1OC do in these assays?
SW480 rereplic: -28%; MCF10A rereplic: inconclusive; IL1B secr inh: -14; DT40 TDP1 no CPT: 16µM*; Chronic BCR inh: inconclusive; DT40 TDP1 CPT: 18µM*

How did NC(=O)CN1C(=O)C(=O)N(Cc2ccccc2)C1=O do in these assays?
SW480 rereplic: -10%; MCF10A rereplic: -2%; IL1B secr inh: 14; DT40 TDP1 no CPT: -8%; Chronic BCR inh: 3%; DT40 TDP1 CPT: -3%

What do the screens show for `Cc1ccc(S(=O)(=O)N2CCN(CC(=O)Nc3ccc([N+](=O)[O-])cc3)CC2)cc1C`?
SW480 rereplic: -81%; MCF10A rereplic: -13%; IL1B secr inh: inconclusive; DT40 TDP1 no CPT: 16µM*; Chronic BCR inh: -2%; DT40 TDP1 CPT: inconclusive

What do the screens show for `COC(=O)[C@]12CCCCC=C1N(Cc1cccc3ccccc13)C(=O)[C@H](CC(=O)N1CCSCC1)C2`?
IL1B secr inh: -12; DT40 TDP1 no CPT: inconclusive; DT40 TDP1 CPT: inconclusive

Results for Cc1oc(-c2ccccc2NC(=O)c2cccnc2)nc1CNC(=O)c1ccc(N(C)C)cc1 ?
DT40 TDP1 no CPT: -16%; DT40 TDP1 CPT: 1%

Results for O=C(c1cc2c(s1)-c1ccccc1S(=O)(=O)C2)N1CCN(Cc2ccccc2)CC1 ?
SW480 rereplic: -10%; MCF10A rereplic: 6%; IL1B secr inh: -9; DT40 TDP1 no CPT: 16µM*; Chronic BCR inh: -16%; DT40 TDP1 CPT: 18µM*

Results for O=C(NC1CC(=O)N(c2ccccc2)C1)c1ccc(S(=O)(=O)N2CCCC2)cc1 (centres undefined) ?
DT40 TDP1 no CPT: inconclusive; Chronic BCR inh: -10%; DT40 TDP1 CPT: inconclusive

Results for CN1c2ccccc2C(O)=C(C(=O)Nc2ccccc2)S1(=O)=O ?
SW480 rereplic: -3%; MCF10A rereplic: -6%; IL1B secr inh: 13; DT40 TDP1 no CPT: inconclusive; Chronic BCR inh: inconclusive; DT40 TDP1 CPT: inconclusive

Results for Nc1ccccc1SC(CC(=O)c1ccccc1)c1ccc([N+](=O)[O-])cc1 (centres undefined) ?
IL1B secr inh: inconclusive; DT40 TDP1 no CPT: 16µM*; DT40 TDP1 CPT: 15µM*

Results for CC(C)(C)c1cc(C(F)(F)F)nc(SCCCNC(=O)c2ccco2)n1 ?
SW480 rereplic: -5%; MCF10A rereplic: 8%; IL1B secr inh: -17; DT40 TDP1 no CPT: 21µM*; Chronic BCR inh: 10%; DT40 TDP1 CPT: 23µM*

Results for CN(c1ccccc1)S(=O)(=O)c1cc(C(=O)N2CCN(c3ccccn3)CC2)ccc1Cl ?
SW480 rereplic: -4%; MCF10A rereplic: 7%; IL1B secr inh: inconclusive; DT40 TDP1 no CPT: 7.3µM*; Chronic BCR inh: -3%; DT40 TDP1 CPT: 9.2µM*

High-throughput results as filed in PubChem BioAssay.
